Measurements published in PubChem BioAssay (NCI).
About 83,000 compounds went through this panel and 20% of them were active in at least one assay; those are over-represented in the sample as a whole.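 Single-concentration screen, 48 h exposure, 96-well plates. Endpoint: percent growth. Below 10 = active.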 Calls of active or inactive are those of the source.

Key:
Experiment in all cases: NCI-60 one-dose screen, 48 h (100 = growth as untreated, 0 = no growth, -100 = all killed)
Conditions in all cases: 10 µM unless noted
SR leukemia = test system: SR leukemia
RPMI-8226 leukemia = test system: RPMI-8226 leukemia
OVCAR-5 ovarian = test system: OVCAR-5 ovarian
OVCAR-4 ovarian = test system: OVCAR-4 ovarian
SK-OV-3 ovarian = test system: SK-OV-3 ovarian
IGROV1 ovarian = test system: IGROV1 ovarian
OVCAR-3 ovarian = test system: OVCAR-3 ovarian
HS 578T breast = test system: HS 578T breast
NCI/ADR-RES ovarian = test system: NCI/ADR-RES ovarian
T-47D breast = test system: T-47D breast
BT-549 breast = test system: BT-549 breast
MDA-MB-435 melanoma = test system: MDA-MB-435 melanoma
SW-620 colon = test system: SW-620 colon
MCF7 breast = test system: MCF7 breast
HCT-116 colon = test system: HCT-116 colon
HCC-2998 colon = test system: HCC-2998 colon
KM12 colon = test system: KM12 colon
OVCAR-8 ovarian = test system: OVCAR-8 ovarian

Measured: growth

COc1cc(C)c(C2C(C#N)=C(N)Oc3n[nH]c(-c4cccs4)c32)cc1C(C)C (stereo not given)
inactive: SR leukemia 87.1% | RPMI-8226 leukemia 87.5% | OVCAR-5 ovarian 115% | OVCAR-4 ovarian 103% | SK-OV-3 ovarian 98% | IGROV1 ovarian 108% | OVCAR-3 ovarian 109% | HS 578T breast 103% | NCI/ADR-RES ovarian 103% | T-47D breast 84.4% | BT-549 breast 102% | MDA-MB-435 melanoma 105% | SW-620 colon 101% | MCF7 breast 91.5% | HCT-116 colon 103% | HCC-2998 colon 93.5% | KM12 colon 98.6%

Oc1ccc(N=Cc2ccccc2O)cc1
inactive: SR leukemia 83.7% | OVCAR-8 ovarian 83.6% | OVCAR-5 ovarian 87.3% | OVCAR-4 ovarian 89.3% | SK-OV-3 ovarian 98.5% | IGROV1 ovarian 90.2% | OVCAR-3 ovarian 90.6% | HS 578T breast 112% | NCI/ADR-RES ovarian 98.2% | T-47D breast 89.4% | BT-549 breast 78.3% | MDA-MB-435 melanoma 110% | SW-620 colon 99.1% | MCF7 breast 92.8% | HCT-116 colon 98.8% | HCC-2998 colon 116% | KM12 colon 88.8%

COc1cccc(C2=NN3C(C2)c2cc(Br)cc(OC)c2OC32CCN(Cc3ccccc3)CC2)c1 (stereo not given)
inactive: SR leukemia 111% | RPMI-8226 leukemia 107% | OVCAR-5 ovarian 105% | OVCAR-4 ovarian 90.8% | SK-OV-3 ovarian 106% | IGROV1 ovarian 98.6% | OVCAR-3 ovarian 105% | HS 578T breast 94.7% | NCI/ADR-RES ovarian 105% | T-47D breast 108% | BT-549 breast 110% | MDA-MB-435 melanoma 98.3% | SW-620 colon 96.3% | MCF7 breast 96.3% | HCT-116 colon 114% | HCC-2998 colon 99.2% | KM12 colon 103%

CSc1nc(Nc2cccc(NC(=O)CCl)c2)c(C#N)c(-c2cccc([N+](=O)[O-])c2)n1
inactive: OVCAR-8 ovarian 37% | OVCAR-5 ovarian 78.7% | OVCAR-4 ovarian 28.7% | SK-OV-3 ovarian 95.5% | HS 578T breast 52% | NCI/ADR-RES ovarian 56.7% | T-47D breast 12.2% | BT-549 breast 14.3% | MDA-MB-435 melanoma 45.3% | HCC-2998 colon 105% | KM12 colon 88.5%
active: RPMI-8226 leukemia -14.1% | IGROV1 ovarian 0.383% | OVCAR-3 ovarian 6.67% | SW-620 colon 7.84% | MCF7 breast 0% | HCT-116 colon -6.05%

COc1cc2nc(N3CCCC3)nc(NCCc3ccccc3)c2cc1OC
inactive: OVCAR-8 ovarian 65.6% | OVCAR-5 ovarian 39.5% | SK-OV-3 ovarian 84.7% | IGROV1 ovarian 70.3% | OVCAR-3 ovarian 82.5% | HS 578T breast 98.4% | NCI/ADR-RES ovarian 61.8% | T-47D breast 80.8% | BT-549 breast 82.6% | MDA-MB-435 melanoma 91.5% | MCF7 breast 35.4% | HCC-2998 colon 70.6% | KM12 colon 96.3%
active: RPMI-8226 leukemia -21.8% | OVCAR-4 ovarian -2.44% | SW-620 colon 0.907% | HCT-116 colon 2.87%

O=C(CN(C(=O)Cn1c(=O)n2nnnc2c2ccccc21)c1ccccc1C(F)(F)F)Nc1ccc(C(F)(F)F)cc1
inactive: RPMI-8226 leukemia 103% | OVCAR-8 ovarian 100% | OVCAR-5 ovarian 106% | OVCAR-4 ovarian 97.1% | SK-OV-3 ovarian 103% | IGROV1 ovarian 88.1% | OVCAR-3 ovarian 110% | HS 578T breast 103% | NCI/ADR-RES ovarian 106% | T-47D breast 101% | BT-549 breast 95.7% | MDA-MB-435 melanoma 105% | SW-620 colon 105% | MCF7 breast 96.1% | HCT-116 colon 95.5% | HCC-2998 colon 106% | KM12 colon 110%

CCOC(=O)C(C)(C#N)C1C=CCCC1 (stereo not given)
inactive: RPMI-8226 leukemia 92.9% | OVCAR-8 ovarian 98.8% | OVCAR-5 ovarian 68.2% | OVCAR-4 ovarian 91.5% | SK-OV-3 ovarian 95.1% | IGROV1 ovarian 94.8% | OVCAR-3 ovarian 90.6% | HS 578T breast 84.1% | NCI/ADR-RES ovarian 91.9% | T-47D breast 84.5% | BT-549 breast 111% | MDA-MB-435 melanoma 100% | SW-620 colon 91.2% | MCF7 breast 92.7% | HCT-116 colon 93.2% | HCC-2998 colon 43.5% | KM12 colon 90.5%

CNC(=O)c1cc(Oc2ccc(NC(=O)Nc3ccc(Cl)c(OC(F)(F)F)c3)c(F)c2)ccn1
inactive: RPMI-8226 leukemia 13.6% | OVCAR-8 ovarian 30.3% | OVCAR-5 ovarian 56.7% | SK-OV-3 ovarian 64.9% | IGROV1 ovarian 46.4% | OVCAR-3 ovarian 39.8% | HS 578T breast 51.9% | NCI/ADR-RES ovarian 31.6% | BT-549 breast 60.4% | MDA-MB-435 melanoma 19.4% | SW-620 colon 43.1% | MCF7 breast 17.1% | HCT-116 colon 14% | HCC-2998 colon 39% | KM12 colon 13.3%
active: OVCAR-4 ovarian 5.4% | T-47D breast -2.82%

N#Cc1c(-c2ccc(Cl)cc2)nc(NN=Cc2ccco2)nc1N1CCOCC1
inactive: RPMI-8226 leukemia 66.5% | OVCAR-8 ovarian 87.9% | OVCAR-5 ovarian 76.9% | OVCAR-4 ovarian 65.9% | SK-OV-3 ovarian 49.4% | IGROV1 ovarian 25.9% | OVCAR-3 ovarian 66.6% | HS 578T breast 68.2% | NCI/ADR-RES ovarian 75.8% | T-47D breast 23.2% | BT-549 breast 58.5% | MDA-MB-435 melanoma 79.4% | SW-620 colon 82.2% | MCF7 breast 26.2% | HCT-116 colon 76.2% | HCC-2998 colon 74.8% | KM12 colon 95%

COc1ccc(C(=S)N2CCN(c3cccc(Cl)c3)CC2)cc1
inactive: SR leukemia 90.6% | OVCAR-8 ovarian 100% | OVCAR-5 ovarian 98.5% | OVCAR-4 ovarian 99.1% | SK-OV-3 ovarian 107% | IGROV1 ovarian 104% | OVCAR-3 ovarian 112% | HS 578T breast 118% | NCI/ADR-RES ovarian 104% | T-47D breast 89.9% | BT-549 breast 90.8% | MDA-MB-435 melanoma 106% | SW-620 colon 101% | MCF7 breast 111% | HCT-116 colon 89.2% | KM12 colon 104%

CCCCC(=O)OCC1OC(n2cnc3c(=S)nc[nH]c32)C(OC(=O)CCCC)C1OC(=O)CCCC (stereo not given)
active: OVCAR-8 ovarian -23.2% | HCC-2998 colon -0.586%
inactive: SR leukemia 24.5% | OVCAR-5 ovarian 32.3% | OVCAR-4 ovarian 29.8% | SK-OV-3 ovarian 19.3% | OVCAR-3 ovarian 22% | HS 578T breast 38.1% | NCI/ADR-RES ovarian 19.6% | T-47D breast 36.1% | BT-549 breast 43.9% | MDA-MB-435 melanoma 29.4% | SW-620 colon 23.5% | MCF7 breast 20.2% | HCT-116 colon 27.3% | KM12 colon 36.1%

Cc1cc(N2CCCC2)nc(NC2CCCC(Nc3ccnc4cc(Cl)ccc34)C2)n1 (stereo not given)
inactive: OVCAR-4 ovarian 17.1%
active: RPMI-8226 leukemia -55.6% | OVCAR-8 ovarian -69.8% | OVCAR-5 ovarian -14.8% | SK-OV-3 ovarian -29% | IGROV1 ovarian -27.5% | OVCAR-3 ovarian -53.2% | HS 578T breast -41.6% | NCI/ADR-RES ovarian -10.1% | T-47D breast -35.1% | BT-549 breast -57.9% | MDA-MB-435 melanoma -92.6% | SW-620 colon -58.3% | MCF7 breast -13.2% | HCT-116 colon -87.1% | HCC-2998 colon -40.4% | KM12 colon -62.4%

COc1ccc(-c2cc(C(=O)N=Nc3c(O)[nH]c4ccc(Br)cc34)no2)cc1
inactive: RPMI-8226 leukemia 107% | OVCAR-8 ovarian 99.8% | OVCAR-5 ovarian 99.8% | OVCAR-4 ovarian 103% | SK-OV-3 ovarian 95.2% | IGROV1 ovarian 100% | OVCAR-3 ovarian 108% | HS 578T breast 95.7% | NCI/ADR-RES ovarian 97.4% | T-47D breast 93.6% | BT-549 breast 107% | MDA-MB-435 melanoma 101% | SW-620 colon 93.7% | MCF7 breast 94.1% | HCT-116 colon 91.6% | HCC-2998 colon 104% | KM12 colon 100%

N#C/C(=C\c1ccc(-c2ccc(Cl)c(Cl)c2)o1)c1nc(-c2ccco2)cs1
active: T-47D breast -21.3% | HCC-2998 colon 0.932%
inactive: RPMI-8226 leukemia 63.6% | OVCAR-8 ovarian 101% | OVCAR-5 ovarian 55.7% | OVCAR-4 ovarian 37.6% | SK-OV-3 ovarian 85.1% | IGROV1 ovarian 40.5% | OVCAR-3 ovarian 81.1% | HS 578T breast 97.4% | NCI/ADR-RES ovarian 101% | BT-549 breast 109% | MDA-MB-435 melanoma 103% | SW-620 colon 103% | MCF7 breast 12.5% | HCT-116 colon 97.9% | KM12 colon 50.6%

O=C1CC(=NCC(=O)n2c(-c3ccccc3)nc3ccccc32)NN1
inactive: RPMI-8226 leukemia 104% | OVCAR-8 ovarian 102% | OVCAR-5 ovarian 99.9% | OVCAR-4 ovarian 97.5% | SK-OV-3 ovarian 84.8% | IGROV1 ovarian 77.2% | OVCAR-3 ovarian 103% | HS 578T breast 103% | NCI/ADR-RES ovarian 99.5% | T-47D breast 89.4% | BT-549 breast 107% | MDA-MB-435 melanoma 105% | SW-620 colon 100% | MCF7 breast 72.7% | HCT-116 colon 94.6% | HCC-2998 colon 109% | KM12 colon 101%

COc1ccc(-c2nc3ccc(-c4nc5ccc(N6CCN(c7ccncc7)CC6)cc5[nH]4)cc3[nH]2)cc1OC
active: OVCAR-3 ovarian 4.61% | T-47D breast 6.91%
inactive: RPMI-8226 leukemia 53.5% | OVCAR-8 ovarian 34.6% | OVCAR-5 ovarian 87.2% | OVCAR-4 ovarian 26.5% | SK-OV-3 ovarian 73.6% | IGROV1 ovarian 65.2% | HS 578T breast 44.1% | NCI/ADR-RES ovarian 96.9% | BT-549 breast 39.4% | MDA-MB-435 melanoma 31.4% | SW-620 colon 35.6% | MCF7 breast 12.3% | HCT-116 colon 17.8% | HCC-2998 colon 34.9% | KM12 colon 92.8%
